The structures appear in SMILES notation. Screen size: about 39,000 compounds; about 3,300 (8.5%) were called active. The list comes from a sample in which actives are over-represented; it also holds similar structures and randomly drawn compounds.

For 20 compounds, cytotoxicity call results are on record in the antibiotic and cytotoxicity screens of Wong et al. (2023).

This assay relates to HepG2. In words: cytotoxicity call (relative viability < 0.9). Particulars: 10 µM.
Turning to `Cc1noc(C)c1NC(=O)Nc1ccc2c(c1)C(=O)N([C@H](C)CO)C[C@H](C)[C@H](CN(C)Cc1ccc(C(=O)Nc3ccccc3N)cc1)OCCCC[C@@H](C)O2`, the cytotoxicity call is “inactive”.
In the case of `COc1ccc(S(=O)(=O)Nc2ccc3c(c2)C(=O)N([C@H](C)CO)C[C@@H](C)[C@@H](CN(C)CC2CC2)O3)cc1` it was “inactive”; in that of `C[C@@H]1CN([C@H](C)CO)C(=O)c2cccc(NC(=O)C3CCCCC3)c2O[C@H]1CN(C)C(=O)Nc1cccc2ccccc12`, “inactive”.
Regarding `CN(C)S(=O)(=O)N(C)c1ccccc1`, the cytotoxicity call was “inactive”.
Then `C[C@@H]1CN([C@H](C)CO)C(=O)Cc2cc(NC(=O)c3ccncc3)ccc2O[C@H]1CN(C)Cc1ccc(Oc2ccccc2)cc1`, with “inactive”.
For the compound `C[C@@H]1CCCCO[C@@H](CN(C)Cc2ccc(C(=O)Nc3ccccc3N)cc2)[C@@H](C)CN([C@H](C)CO)C(=O)c2cc(NC(=O)NC3CCCCC3)ccc2O1`, the cytotoxicity call is “inactive”.
In the case of `COc1ccc(S(=O)(=O)Nc2ccc3c(c2)C(=O)N([C@@H](C)CO)C[C@@H](C)[C@@H](CN(C)Cc2ccc(Cl)c(Cl)c2)OCCCC[C@@H](C)O3)cc1` it was “active”; in that of `C[C@@H]1CN([C@H](C)CO)C(=O)c2cc(NC(=O)Cc3ccccc3)ccc2O[C@@H]1CN(C)Cc1ccc(Cl)c(Cl)c1`, “inactive”.
In the case of `COc1ccc(NC(=O)N(C)C[C@H]2OCCCC[C@H](C)Oc3ccc(NC(=O)C4CCCCC4)cc3C(=O)N([C@@H](C)CO)C[C@@H]2C)cc1` it was “inactive”; in that of `C[C@H]1CN([C@@H](C)CO)C(=O)c2cc(NC(=O)NC3CCCCC3)ccc2O[C@H]1CN(C)C(=O)Nc1cccc2ccccc12`, “active”.
Regarding `C[C@H](CO)N1C[C@H](C)[C@@H](CN(C)C(=O)Nc2cccc3ccccc23)OCCCC[C@H](C)Oc2ccc(NC(=O)Nc3cccc4ccccc34)cc2C1=O`, the cytotoxicity call is “inactive”.
For the compound `COc1ccc(NC(=O)N(C)C[C@H]2Oc3ccc(NC(=O)Nc4cccc5ccccc45)cc3C(=O)N([C@@H](C)CO)C[C@@H]2C)cc1`, the cytotoxicity call was “inactive”.
Then `C[C@@H]1CN([C@@H](C)CO)C(=O)Cc2cc(NC(=O)c3ccncc3)ccc2O[C@@H]1CN(C)Cc1ccc2c(c1)OCO2`, with “inactive”; and `C[C@H]1CN([C@@H](C)CO)C(=O)Cc2cc(NC(=O)Nc3ccc(Cl)c(Cl)c3)ccc2O[C@H]1CN(C)S(=O)(=O)c1ccc(Oc2ccccc2)cc1`, with “inactive”.
In the case of `CO[C@@H](C(=O)N(C)C[C@@H]1OCc2ccccc2-c2c(n(C)c3ccccc23)C(=O)N([C@@H](C)CO)C[C@H]1C)c1ccccc1` it was “inactive”; in that of `COc1ccc(C(=O)C=Cc2ccccc2)cc1`, “active”; in that of `O=C(O)[C@@H]1CCCC[C@@H]1C(=O)N1CCc2ccccc2[C@H]1CN1C(=O)c2ccccc2C1=O.O=C(O)[C@H]1CCCC[C@@H]1C(=O)N1CCc2ccccc2[C@H]1CN1C(=O)c2ccccc2C1=O`, “inactive”.
Regarding `C[C@H](CO)N1C[C@H](C)[C@H](CN(C)S(=O)(=O)c2cccs2)Oc2ccc(NC(=O)Nc3cccc4ccccc34)cc2CC1=O`, the cytotoxicity call was “inactive”.
As for `C[C@H](CO)N1C[C@H](C)[C@H](CN(C)C(=O)Nc2ccc(C(F)(F)F)cc2)Oc2ccc(NC(=O)Nc3ccccc3)cc2CC1=O`, the cytotoxicity call was “inactive”.
Then `C[C@H]1CN([C@@H](C)CO)C(=O)Cc2cc(NC(=O)Nc3ccc(C(F)(F)F)cc3)ccc2O[C@@H]1CN(C)S(=O)(=O)c1ccc(Cl)cc1`, with “active”.
